Source: PubChem (National Center for Advancing Translational Sciences (NCATS))
KDM5B inh: KDM5B demethylase inhibition. Q9UGL1. Potency, µM (titrated, usually from 57.7 µM), usual class: inhibitors. 220,000 compounds, 2.6% hits. KDM5B demethylase, FDH-coupled NADH fluorescence (FDH is formaldehyde dehydrogenase); active = well fitted inhibition curve with a large enough effect; also: nearly all actives have a fitted effect of over 70% in size
Target sequence (Q9UGL1 whole entry, looked up): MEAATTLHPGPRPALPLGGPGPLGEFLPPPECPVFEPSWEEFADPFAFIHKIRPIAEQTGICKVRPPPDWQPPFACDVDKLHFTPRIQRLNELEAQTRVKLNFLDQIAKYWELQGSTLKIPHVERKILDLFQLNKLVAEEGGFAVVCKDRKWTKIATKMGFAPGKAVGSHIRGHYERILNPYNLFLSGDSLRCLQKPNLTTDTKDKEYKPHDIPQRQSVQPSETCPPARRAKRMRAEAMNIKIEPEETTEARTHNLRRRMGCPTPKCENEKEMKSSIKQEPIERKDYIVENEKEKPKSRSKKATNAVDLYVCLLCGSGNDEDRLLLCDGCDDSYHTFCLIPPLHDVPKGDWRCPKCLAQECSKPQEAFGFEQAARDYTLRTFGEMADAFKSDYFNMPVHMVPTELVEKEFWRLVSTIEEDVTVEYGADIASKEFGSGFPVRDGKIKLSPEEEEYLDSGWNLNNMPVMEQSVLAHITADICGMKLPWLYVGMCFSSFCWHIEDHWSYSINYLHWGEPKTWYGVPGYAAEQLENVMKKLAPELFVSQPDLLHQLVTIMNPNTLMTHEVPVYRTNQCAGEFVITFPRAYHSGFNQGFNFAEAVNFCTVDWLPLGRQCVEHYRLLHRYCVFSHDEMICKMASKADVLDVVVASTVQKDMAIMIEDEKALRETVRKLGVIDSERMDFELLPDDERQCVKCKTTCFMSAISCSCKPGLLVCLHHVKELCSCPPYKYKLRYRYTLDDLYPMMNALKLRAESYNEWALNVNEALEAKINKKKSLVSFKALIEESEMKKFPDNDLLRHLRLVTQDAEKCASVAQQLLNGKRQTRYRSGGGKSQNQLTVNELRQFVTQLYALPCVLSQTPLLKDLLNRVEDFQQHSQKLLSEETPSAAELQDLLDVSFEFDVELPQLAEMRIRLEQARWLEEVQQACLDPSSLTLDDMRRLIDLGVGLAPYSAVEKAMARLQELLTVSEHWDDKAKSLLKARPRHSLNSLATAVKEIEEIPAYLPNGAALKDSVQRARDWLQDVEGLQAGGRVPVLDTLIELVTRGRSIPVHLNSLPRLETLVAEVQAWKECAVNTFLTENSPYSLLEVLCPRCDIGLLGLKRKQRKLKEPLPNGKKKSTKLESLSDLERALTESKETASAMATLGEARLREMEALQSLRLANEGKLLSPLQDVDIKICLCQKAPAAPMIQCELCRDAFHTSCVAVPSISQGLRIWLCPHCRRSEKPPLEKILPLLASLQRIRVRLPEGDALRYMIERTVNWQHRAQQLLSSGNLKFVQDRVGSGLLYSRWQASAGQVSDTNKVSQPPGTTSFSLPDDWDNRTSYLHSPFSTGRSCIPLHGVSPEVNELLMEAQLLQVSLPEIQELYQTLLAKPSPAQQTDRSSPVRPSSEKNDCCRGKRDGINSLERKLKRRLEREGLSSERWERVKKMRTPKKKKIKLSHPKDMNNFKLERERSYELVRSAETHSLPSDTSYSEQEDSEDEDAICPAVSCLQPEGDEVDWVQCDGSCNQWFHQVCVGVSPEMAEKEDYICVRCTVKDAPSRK
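Measured: NADH fluorescence change, 30 min, RT. System: KDM5BΔAP 200 nM final, H3K4me3 peptide, α-KG, Fe(II), ascorbate, NAD⁺ plus FDH, pH 7.5 HEPES. Compounds: titrated, 10 min pre-incubation with enzyme.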
Numbers stand for hits; - = inactive. The full list was thinned out, with hits kept by preference.

SMILES	KDM5B inh
O=C(O)C1=CC(/C=C/c2ccccc2)n2ncc(C(=O)Nc3ccccc3Cl)c2N1 (centres undefined)	-
O=C(CCc1nc(-c2ccc(Cl)cc2)no1)Nc1cccc(S(=O)(=O)NC2=NCCC2)c1	-
Cc1ccccc1CN1Cc2nc(-c3ccccc3)ccc2OCC1=O	-
COCCN1CCOc2nc(-c3ccc(F)c(Cl)c3)ncc2C1=O	-
COCCn1c(C)nnc1-c1cc(-c2cccc(OC(F)(F)F)c2)ccn1	-
Oc1ccc(Cl)cc1C=Nc1cc(C(F)(F)F)ccc1Oc1ccc(Cl)cc1	-
O=C(C1CCCC1)N1CCC2(C1)C(=O)N(CCc1ccccc1)c1ccccc12 (centres undefined)	-
O=C(c1ccc(-c2ccccc2)cc1)N1C[C@@H]2C[C@H](C1)c1ccc(NS(=O)(=O)c3cccc(F)c3)c(=O)n1C2	-
Fc1c(F)c(F)c(/C=N/Nc2c(F)c(F)c(F)c(F)c2F)c(F)c1F	-
COc1ccccc1C(=O)Nc1ccc2oc(-c3cccc(I)c3)nc2c1	-
CCc1noc(-c2ccn3c(CNC(=O)C4CCC4)nnc3c2)n1	-
N#Cc1ncn(Cc2noc(-c3ccc(F)cc3)n2)n1	-
COc1ccccc1-c1cc(C(=O)NCCc2ccc(Cl)cc2)c2cnn(C)c2n1	79µM
CC(Cc1cccnc1)NC(=O)c1cc(COc2c(F)cccc2F)on1 (centres undefined)	-
COc1ccccc1CN1CCc2nc(C(=O)NCc3cccc(F)c3)oc2CC1	-
O=C(O)COc1ccc(NC(=O)c2ccc3c(c2)C(=O)N(Cc2ccccc2)C3=O)cc1	-
Nc1cccc(OCc2ccccc2)c1	-
Cn1cnc2c1c(=O)n(CC(=O)Nc1ccc3c(c1)OC1(CCCC1)O3)c(=O)n2C	-
CC1=C(C(=O)Nc2ccccc2)C(c2ccc(Br)cc2)NC(=S)N1 (centres undefined)	-
COc1ccc(CN2CCN(C(=O)Nc3cccc(Cl)c3)CC2)c(OC)c1OC	-
CC(=O)N1CCN(c2cc(-c3noc([C@@H]4CCCN4Cc4ccc(C(F)(F)F)cc4)n3)ccn2)CC1	28.2µM
Cc1ccc(C(=O)NCCC(c2ccccc2)c2ccccc2)cn1	-
CC1CCC(NC(=O)CSc2nc3cc([N+](=O)[O-])ccc3o2)CC1 (centres undefined)	-
COCCN[C@@H]1C[C@@H]2c3[nH]c4ccccc4c3C[C@@H](C(=O)OC)N2[C@H](c2cccc(OC)c2)C1	5.6µM
O=C(O)COCC(=O)N[C@H]1CCN2C(=O)c3ccc(Cl)cc3NC(=O)[C@H]12	-
SMILES	KDM5B inh
Brc1cc2c(cc1Cn1nnc(-c3ccccc3)n1)OCO2	-
CN(C)CCNC(=O)C1CCCN(c2nc(Cl)nc3nc[nH]c23)C1 (centres undefined)	-
COc1ccc(CCC(=O)N2CCCC(n3cc(-c4nc(-c5ccccc5)no4)nn3)C2)cc1 (centres undefined)	-
COc1ccc(-c2cc3nc4c(c(=O)n3[nH]2)CN(C(=O)CN(C)S(=O)(=O)c2cnc[nH]2)CC4)cc1	25.1µM
CCCCCCNC(=O)c1ccc(Nc2ccc(-c3ccc(C)cc3)nn2)cc1	-
N#Cc1ccc(COC(=O)c2ccc3ccccc3n2)cc1	-
Cn1ccc2cc(-c3csc(CN4CC(C)(NC(=O)C5CC5)C4)n3)ccc21	-
CC(NC(=O)C1CCN(c2nc3ccccc3o2)CC1)c1ccccc1 (centres undefined)	-
Cc1ccc(-c2cc3c(=O)n(CCNC(=O)c4ccc(F)cc4Cl)ccn3n2)cc1C	32µM
Cc1ccc2c(CN3C(=O)C(=O)N(C4CCCC4)C3=O)cc(=O)oc2c1C	-
O=C(c1nccc2ccccc12)N1CCC(c2noc(C3CC3)n2)C1 (centres undefined)	-
OCC(O)CNc1nccc(C2(c3ccccc3Cl)CCNCC2)n1 (centres undefined)	-
O=C(Cn1ccc2ccc(Cl)cc21)Nc1ccc2c(c1)OCCO2	-
COCCC(=O)N1CCCC(C(=O)N2CCN(c3ccccn3)CC2)CCNC(=O)CC1 (centres undefined)	28.2µM
FC(F)(F)c1cccc2c(N3CCOC(C(F)(F)F)C3)ccnc12 (centres undefined)	-
CC(=O)Nc1ccc(OCC(=O)NCc2ccc(N3CCOCC3)cc2)nc1	-
O=C(NCCc1nc(Cc2ccccc2)no1)c1ccc2nccn2c1	18µM
C#CCNC(=O)C[C@@H]1c2nc(NC(=O)c3ccc(C(C)(C)C)cc3)sc2C[C@@H]2[C@](C)(CO)[C@H](O)CC[C@]21C	32µM
CC(C)C[C@@H]1N[C@H](C(=O)N2CCOCC2)Cc2cn(Cc3cccnc3)c3cccc1c23	-
Cc1ccc(C(=O)NCCn2ccn3nc(-c4cc(C)ccc4C)cc3c2=O)cc1	-
CC(C)(C)C(=O)Oc1ccc2c(=O)c(-c3ccccc3)coc2c1	-
Cc1ccc(C)c(NC(=O)c2csc3c2CCCC3)c1	-
COc1ccc(N2CC(c3noc(-c4ccc(OC)cc4OC)n3)CC2=O)cc1 (centres undefined)	-
Cc1ccsc1CNCCCN(C)C	-
O=C(c1nnn2cc(-c3ccc(F)cc3)[nH]c(=O)c12)N1CCOCC1	31.6µM
SMILES	KDM5B inh
CCc1nc2c(=O)n(CC(=O)N3CCN(c4ccc(Cl)cc4)CC3)nc(C)c2s1	-
C=CCNC(=O)[C@@H]1Cc2cn(Cc3c(C)noc3C)c3cccc(c23)[C@H](CC(C)C)N1	28µM
COc1cccc(CN2CCCN(S(=O)(=O)c3ccccc3)CCC(=O)NCC2)c1OC	-
O=C(NC1CCN(c2cc(-c3cccs3)[nH]n2)CC1)c1cc(Cl)ccc1F	-
Cc1ccc(CN2CCCC23Cc2ccccc2CNC3=O)cc1 (centres undefined)	-
CCCS(=O)(=O)NCc1nnnn1-c1ccc(OCC)cc1	-
c1cncc(-c2nnc3n2CCN(Cc2ccsc2)C3)c1	-
O=C(C1CCCC1)N1Cc2ccccc2NC(=O)C12CCNCC2	-
CCC(C(=O)NCCn1ccn2nc(-c3ccc(OC)cc3)cc2c1=O)c1ccccc1 (centres undefined)	20µM
Cc1nn(C)c(C)c1CNCc1cccnc1N1CCOCC1	-
CCC(=O)c1cc(Cl)ccc1OCC(=O)Nc1ccccc1N1CCCC1=O	-
O=C(NCCc1noc(-c2cccnc2)n1)C1CCC1	-
COc1cccc(CN2Cc3nc(-c4c(C)noc4C)ccc3OCC2=O)c1	-
CCc1nc2c(c(-c3ccc(Cl)cc3)n1)CN(Cc1ccc(OC)cc1)CC2	17.8µM
COCCN1CC2(CCCN(C(=O)c3n[nH]c4ccc(C)cc34)C2)CCC1=O (centres undefined)	-
COc1cccc(CN2Cc3nc(-c4cnn(C)c4)ccc3OCC2=O)c1	-
CS(=O)(=O)N1CCCC(C(=O)NCCN2CCc3ccccc3C2)CCNC(=O)CC1 (centres undefined)	-
CCC(N)(C(=O)O)c1cccc(Cl)c1 (centres undefined)	-
COc1ccc(-c2ccnc3nc(C4CCC4)nn23)cc1	-
CCCOc1c(Cl)cc(C(=O)N(Cc2sccc2C)C2CCS(=O)(=O)C2)cc1Cl (centres undefined)	-
N#Cc1ccc2nc(CO[C@H]3CN(Cc4ccccc4F)C[C@H]3F)[nH]c2c1	-
CC(CCc1ccccc1)NC(=O)C1CCCO1 (centres undefined)	-
O=C(Nc1ccc2n(c1=O)C[C@H]1C[C@@H]2CN(C(=O)COc2ccccc2)C1)c1ccccc1	-
N#Cc1cc2c(=O)n(CCc3n[nH]c4c3CCCC4)ccc2[nH]c1=O	32µM
COc1ccccc1OCCSc1nnc(CNC(=O)c2ccco2)n1C	-
C#CCN(C)C(=O)CC1COc2ccc(C(=O)N3CCOCC3)cc2N1C (centres undefined)	-
COc1ccc(CN2C=C(C(=O)OCc3noc(-c4ccccc4C)n3)C(C)=NS2(=O)=O)cc1	-
COC1CCC(C(=O)N2CCc3c(n(Cc4cccnc4)n(-c4ccccc4)c3=O)C2)CC1 (centres undefined)	-
Cc1cc(-c2nc(-c3ccc4c(c3)OCO4)no2)n[nH]1	-
